Test results published in PubChem BioAssay (NCI).
This is part of a sample that, as a whole, favours compounds with a hit. Of some 79,000 tested, about 15% had one in any assay. Values without a mark were called inactive. The source made the active and inactive calls. No stated cut-off is given here; in the data, active means growth inhibition above about 70%; inactive means the rest.

What was measured:
[1] = NCI Yeast Anticancer Drug Screen. Data for the rad50 strain (AID 155);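 further: 0% = growth of vehicle-only cultures of the same strain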; conditions: S. cerevisiae rad50 strain growth inhibition, active compounds read high
Summary of the method: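 Genetically altered yeast (DNA repair pathway); compound treatment; growth inhibition vs vehicle ctrl.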

[2] = NCI Yeast Anticancer Drug Screen. Data for the mec2-1 strain (AID 157); conditions: S. cerevisiae mec2-1 strain, active compounds read high
Summary of the method: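 Using mec2-1 yeast: add compound, measure growth, express inhibition versus vehicle-treated cultures.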

[3] = NCI Yeast Anticancer Drug Screen. Data for the sgs1 mgt1 strain (AID 161);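 further: 0% = growth of cultures given vehicle only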; conditions: S. cerevisiae sgs1 mgt1 strain, active compounds read high
Summary of the method: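 This yeast growth screen uses a strain with defined DNA-repair lesions; compound-treated growth is compared with vehicle-treated growth.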

[4] = NCI Yeast Anticancer Drug Screen. Data for the cln2 rad14 strain (AID 165);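 further: 0% = growth equal to vehicle treated cultures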; conditions: S. cerevisiae cln2 rad14 strain, active compounds read high
Summary of the method: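 Yeast strain cln2 rad14, bearing defects in cell cycle control and DNA repair, serves as the test system; values reflect growth inhibition compared with vehicle.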

[5] = NCI Yeast Anticancer Drug Screen. Data for the bub3 strain (AID 167); conditions: S. cerevisiae bub3 mutant strain, active compounds read high
Summary of the method: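 Yeast carrying a defined mutation is treated with each compound, and growth is compared with that of vehicle-exposed cells to give inhibition.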

[6] = NCI Yeast Anticancer Drug Screen. Data for the mlh1 rad18 strain (AID 175); conditions: S. cerevisiae mlh1 rad18 strain growth inhibition, active compounds read high
Summary of the method: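 Steps: expose repair-defective yeast to compound; measure growth; express inhibition against vehicle-treated controls.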

[7] = at 5.0 µM (retest, dose inferred, filed as 0.5)
[8] = at 50.0 µM (retest, dose inferred, filed as 5.0)

## CC(=O)O[C@H]1CC[C@]2(C)C3=CC[C@]4(C)[C@@H](C(C)=O)CC[C@H]4[C@@]34C=C[C@]2(C1)C1C(=O)OC(=O)C14 (stereo not given in full)
[1]; [7]
  growth inhibition: 2%
[1]; [8]
  growth inhibition: 2%
[1]; at 50.0 µM
  growth inhibition: 58.2%
[2]; [7]
  growth inhibition: 2%
[2]; [8]
  growth inhibition: 6%
[2]; at 50.0 µM
  growth inhibition: 20.7%
[3]; [7]
  growth inhibition: 1%
[3]; [8]
  growth inhibition: 7%
[3]; at 50.0 µM
  growth inhibition: 29.4%
[4]; [7]
  growth inhibition: 4%
[4]; [8]
  growth inhibition: 4%
[4]; at 50.0 µM
  growth inhibition: -24%
[5]; [7]
  growth inhibition: 3%
[5]; [8]
  growth inhibition: 4%
[5]; at 50.0 µM
  growth inhibition: 56.9%
[6]; [7]
  growth inhibition: -20%
[6]; [8]
  growth inhibition: -26%
[6]; at 50.0 µM
  growth inhibition: 70.8% (active)

## CCCCc1ccc2nc(C)cc(N/N=C/c3ccc4c(c3)OCO4)c2c1
[1]; [7]
  growth inhibition: 9%
[1]; [8]
  growth inhibition: 20%
[1]; at 50.0 µM
  growth inhibition: 66.7%
[2]; [7]
  growth inhibition: 1%
[2]; [8]
  growth inhibition: 19%
[2]; at 50.0 µM
  growth inhibition: 22%
[3]; [7]
  growth inhibition: 15%
[3]; [8]
  growth inhibition: 31%
[3]; at 50.0 µM
  growth inhibition: 73.5% (active)
[4]; [7]
  growth inhibition: -3%
[4]; [8]
  growth inhibition: 2%
[4]; at 50.0 µM
  growth inhibition: 15.9%
[5]; [7]
  growth inhibition: -4%
[5]; [8]
  growth inhibition: 1%
[5]; at 50.0 µM
  growth inhibition: 6.6%
[6]; [7]
  growth inhibition: 9%
[6]; [8]
  growth inhibition: 35%
[6]; at 50.0 µM
  growth inhibition: 29.8%

## CC(=O)N1CCC(Cc2ccccc2)CC1
[1]; [7]
  growth inhibition: -105%
[1]; [8]
  growth inhibition: 95% (active)
[1]; at 50.0 µM
  growth inhibition: 2.3%
[2]; [7]
  growth inhibition: -46%
[2]; [8]
  growth inhibition: 80% (active)
[2]; at 50.0 µM
  growth inhibition: 18.3%
[3]; [7]
  growth inhibition: -49%
[3]; [8]
  growth inhibition: 92% (active)
[3]; at 50.0 µM
  growth inhibition: 11.2%
[4]; [7]
  growth inhibition: -55%
[4]; [8]
  growth inhibition: 70% (active)
[4]; at 50.0 µM
  growth inhibition: 56.9%
[5]; [7]
  growth inhibition: -51%
[5]; [8]
  growth inhibition: 89% (active)
[5]; at 50.0 µM
  growth inhibition: 22.4%
[6]; [7]
  growth inhibition: -103%
[6]; [8]
  growth inhibition: 91% (active)
[6]; at 50.0 µM
  growth inhibition: 25%

## CCCCc1c2c(nc3c1CCc1cc4cc5c(nc4nc1-3)-c1nc3c(c(CCCC)c1CC5)CCC/C3=N/OC)/C(=N\OC)CCC2
[1]; [7]
  growth inhibition: 0%
[1]; [8]
  growth inhibition: 76% (active)
[1]; at 50.0 µM
  growth inhibition: 94.2% (active)
[2]; [7]
  growth inhibition: 2%
[2]; [8]
  growth inhibition: 94% (active)
[2]; at 50.0 µM
  growth inhibition: 96% (active)
[3]; [7]
  growth inhibition: -4%
[3]; [8]
  growth inhibition: 90% (active)
[3]; at 50.0 µM
  growth inhibition: 95.8% (active)
[4]; [7]
  growth inhibition: -22%
[4]; [8]
  growth inhibition: 93% (active)
[4]; at 50.0 µM
  growth inhibition: 95.3% (active)
[5]; [7]
  growth inhibition: -5%
[5]; [8]
  growth inhibition: 90% (active)
[5]; at 50.0 µM
  growth inhibition: 95.9% (active)
[6]; [7]
  growth inhibition: -11%
[6]; [8]
  growth inhibition: 93% (active)
[6]; at 50.0 µM
  growth inhibition: 95.7% (active)

## CC1(C)CC([P+](c2ccccc2)(c2ccccc2)c2ccccc2)=NN1
[1]; [7]
  growth inhibition: 66%
[1]; [8]
  growth inhibition: 91% (active)
[1]; at 50.0 µM
  growth inhibition: 76.2% (active)
[2]; [7]
  growth inhibition: 41%
[2]; [8]
  growth inhibition: 84% (active)
[2]; at 50.0 µM
  growth inhibition: 77.5% (active)
[3]; [7]
  growth inhibition: 60%
[3]; [8]
  growth inhibition: 89% (active)
[3]; at 50.0 µM
  growth inhibition: 79.5% (active)
[4]; [7]
  growth inhibition: 48%
[4]; [8]
  growth inhibition: 81% (active)
[4]; at 50.0 µM
  growth inhibition: 46%
[5]; [7]
  growth inhibition: 71% (active)
[5]; [8]
  growth inhibition: 91% (active)
[5]; at 50.0 µM
  growth inhibition: 83.5% (active)
[6]; [7]
  growth inhibition: 56%
[6]; [8]
  growth inhibition: 83% (active)
[6]; at 50.0 µM
  growth inhibition: 79.5% (active)

## Oc1c(I)cc(Cl)c2cccnc12
[1]; [7]
  growth inhibition: 64%
[1]; [8]
  growth inhibition: 96% (active)
[1]; at 50.0 µM
  growth inhibition: 97.2% (active)
[2]; [7]
  growth inhibition: 63%
[2]; [8]
  growth inhibition: 97% (active)
[2]; at 50.0 µM
  growth inhibition: 98.3% (active)
[3]; [7]
  growth inhibition: 46%
[3]; [8]
  growth inhibition: 97% (active)
[3]; at 50.0 µM
  growth inhibition: 97.8% (active)
[4]; [7]
  growth inhibition: 72% (active)
[4]; [8]
  growth inhibition: 98% (active)
[4]; at 50.0 µM
  growth inhibition: 96.8% (active)
[5]; [7]
  growth inhibition: 39%
[5]; [8]
  growth inhibition: 96% (active)
[5]; at 50.0 µM
  growth inhibition: 98.8% (active)
[6]; [7]
  growth inhibition: 74% (active)
[6]; [8]
  growth inhibition: 95% (active)
[6]; at 50.0 µM
  growth inhibition: 98% (active)

## OC1C2COc3nc4ccccc4n3C(O2)C1O (stereo not given)
[1]; [7]
  growth inhibition: -153%
[1]; [8]
  growth inhibition: -165%
[1]; at 50.0 µM
  growth inhibition: -7.3%
[2]; [7]
  growth inhibition: -54%
[2]; [8]
  growth inhibition: -57%
[2]; at 50.0 µM
  growth inhibition: 5.4%
[3]; [7]
  growth inhibition: -58%
[3]; [8]
  growth inhibition: -70%
[3]; at 50.0 µM
  growth inhibition: -10.4%
[4]; [7]
  growth inhibition: -60%
[4]; [8]
  growth inhibition: -56%
[4]; at 50.0 µM
  growth inhibition: 33.6%
[5]; [7]
  growth inhibition: -69%
[5]; [8]
  growth inhibition: -84%
[5]; at 50.0 µM
  growth inhibition: -14.9%
[6]; [7]
  growth inhibition: -117%
[6]; [8]
  growth inhibition: -118%
[6]; at 50.0 µM
  growth inhibition: -7.05%

## CN(C)C(=S)/N=c1\ss/c(=N/C(=S)N(C)C)n1-c1ccc([N+](=O)[O-])cc1
[1]; [7]
  growth inhibition: 6%
[1]; [8]
  growth inhibition: 32%
[1]; at 50.0 µM
  growth inhibition: 97.8% (active)
[2]; [7]
  growth inhibition: 18%
[2]; [8]
  growth inhibition: 41%
[2]; at 50.0 µM
  growth inhibition: 93.3% (active)
[3]; [7]
  growth inhibition: 1%
[3]; [8]
  growth inhibition: 33%
[3]; at 50.0 µM
  growth inhibition: 97.8% (active)
[4]; [7]
  growth inhibition: -7%
[4]; [8]
  growth inhibition: -2%
[4]; at 50.0 µM
  growth inhibition: 91.3% (active)
[5]; [7]
  growth inhibition: 5%
[5]; [8]
  growth inhibition: 4%
[5]; at 50.0 µM
  growth inhibition: 98.8% (active)
[6]; [7]
  growth inhibition: 4%
[6]; [8]
  growth inhibition: 30%
[6]; at 50.0 µM
  growth inhibition: 98.2% (active)

## CCCCCCCCCCCCCCCCCC(=O)OCC(O)COC(=O)CCCCCCCCCCCCCCCCC
[1]; [7]
  growth inhibition: -2%
[1]; [8]
  growth inhibition: -5%
[1]; at 50.0 µM
  growth inhibition: -7.45%
[2]; [7]
  growth inhibition: 1%
[2]; [8]
  growth inhibition: -3%
[2]; at 50.0 µM
  growth inhibition: 15.6%
[3]; [7]
  growth inhibition: -3%
[3]; [8]
  growth inhibition: -21%
[3]; at 50.0 µM
  growth inhibition: -8.65%
[4]; [7]
  growth inhibition: 0%
[4]; [8]
  growth inhibition: -13%
[4]; at 50.0 µM
  growth inhibition: 38.4%
[5]; [7]
  growth inhibition: 4%
[5]; [8]
  growth inhibition: 0%
[5]; at 50.0 µM
  growth inhibition: 45.5%
[6]; [7]
  growth inhibition: 2%
[6]; [8]
  growth inhibition: -1%
[6]; at 50.0 µM
  growth inhibition: 2.55%

## O=C(Nc1ccc(F)cc1)ON=C1CCCCC1
[1]; [7]
  growth inhibition: 56%
[1]; [8]
  growth inhibition: 99% (active)
[1]; at 50.0 µM
  growth inhibition: 90.2% (active)
[2]; [7]
  growth inhibition: 46%
[2]; [8]
  growth inhibition: 100% (active)
[2]; at 50.0 µM
  growth inhibition: 92.3% (active)
[3]; [7]
  growth inhibition: 56%
[3]; [8]
  growth inhibition: 99% (active)
[3]; at 50.0 µM
  growth inhibition: 91.5% (active)
[4]; [7]
  growth inhibition: 33%
[4]; [8]
  growth inhibition: 99% (active)
[4]; at 50.0 µM
  growth inhibition: 90.8% (active)
[5]; [7]
  growth inhibition: 45%
[5]; [8]
  growth inhibition: 66%
[5]; at 50.0 µM
  growth inhibition: 91.1% (active)
[6]; [7]
  growth inhibition: 69%
[6]; [8]
  growth inhibition: 99% (active)
[6]; at 50.0 µM
  growth inhibition: 90.4% (active)
